# Measurements taken from PMC7819943, “Rice protein-binding microarrays: a tool to detect cis-acting elements near promoter regions in rice”.
# The full ranking holds about 68,000 sequences; the median of “fluorescence intensity (a.u.)” is about 9,100, and the highest 2% start at about 16,000. Shown is part of a subset that was picked to be rich in the highest values.
# Biological target: OsWRKY34 (Oryza sativa, UniProt Q0JBA9 1-250)
# Assay: protein-binding microarray (RPBM); PBS, 2% BSA, 51.3 ng/ul salmon testes DNA, 50 uM zinc acetate, 200 nM TF, 25 C, 1 h; high values mean tight binding
# Settings: protein: recombinant; tags: N-terminal polyhistidine and DsRed monomer fusion (pET32a); label: CyDye5-dUTP incorporated in the synthesized complementary strand; 3' TTTTT single-stranded linker to array surface; dsDNA, one strand shown
# How it was run: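 Transcription factors, each fused N-terminally to a polyhistidine tag and DsRed, were expressed in E. coli BL21-CodonPlus and purified on Ni–NTA. A custom Agilent array was made double-stranded by primer extension with Cy5-dUTP and blocked with 2% BSA. It was incubated with 200 nM protein in PBS, 2% BSA, salmon testes DNA and 50 µM zinc acetate at 25 °C for 1 h, then washed. The binding signal is per-feature fluorescence intensity (arbitrary units) read on an Axon 4000B scanner.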
# Chain of OsWRKY34 (Q0JBA9 entry or part of it): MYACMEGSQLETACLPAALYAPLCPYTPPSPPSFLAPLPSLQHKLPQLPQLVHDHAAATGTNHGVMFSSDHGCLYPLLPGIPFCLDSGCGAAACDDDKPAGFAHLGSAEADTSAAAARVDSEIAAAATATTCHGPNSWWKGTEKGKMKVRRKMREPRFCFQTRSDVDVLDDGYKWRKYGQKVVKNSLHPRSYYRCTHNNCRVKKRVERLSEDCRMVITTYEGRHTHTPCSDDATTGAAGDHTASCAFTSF
row,Sequence,binding signal
1,GTGCCACTCTGTCTCTTCCGTCCATAGCGCCGTCGTCTTCCGGAGTCACCTAGTGCAG,17300 fluorescence intensity (a.u.)
2,CTTGGTGGTTCTTTTCTTCTTCTAGATTTATCCCCATTTTCGGAGTCACCTAGTGCAG,16700 fluorescence intensity (a.u.)
3,GATTTTTTCGGACTTGGTCTCGGTCTTTTTGTTTGGTTATCGGAGTCACCTAGTGCAG,10200 fluorescence intensity (a.u.)
4,GCAGGCGGCGGAGGATTTTTGGGAGGGGAAAACGGCGAGTCGGAGTCACCTAGTGCAG,8540 fluorescence intensity (a.u.)
5,TACTATACCACTTACTACTAAGTATTCTGCGCACAAACAGCGGAGTCACCTAGTGCAG,10800 fluorescence intensity (a.u.)
6,GGACCATCTCCGCCGCCGCCGCTGCCATCACTTCGTCCTCCGGAGTCACCTAGTGCAG,17600 fluorescence intensity (a.u.)
7,AAATCCCCTTGTTACCGCGCGTTGTTTGGTTGTACCGCGCCGGAGTCACCTAGTGCAG,16600 fluorescence intensity (a.u.)
8,GTAGTCATTCACGTGTTCCTCTTCTCCAGTACTAGTAGCTCGGAGTCACCTAGTGCAG,9710 fluorescence intensity (a.u.)
9,TCGATCGGTTGGTTGGTTGGTTTTGTTGGATTTTTTTCCTCGGAGTCACCTAGTGCAG,18700 fluorescence intensity (a.u.)
10,ATCCTCTTGTTTCGTACAGGTCACTTAAATAGTTATAAAACGGAGTCACCTAGTGCAG,8300 fluorescence intensity (a.u.)
11,GAATTAAACTTTGCATGGTTTCTGTTTGGTCAAACTTCTCCGGAGTCACCTAGTGCAG,9130 fluorescence intensity (a.u.)
12,GATCAACGAACACTCGTGGGCCGTAGGCGGAGGCGCAAGTCGGAGTCACCTAGTGCAG,62600 fluorescence intensity (a.u.)
13,CTCGCTAGCCCTCTGAACCTTGCAGTTTGTTGTTTGCACCCGGAGTCACCTAGTGCAG,13600 fluorescence intensity (a.u.)
14,ACAGGGCTTGGAATAGGTTGGTGTACAGGGCGGTAGCTTACGGAGTCACCTAGTGCAG,8670 fluorescence intensity (a.u.)
15,AAACATGTGCTAAAAAGTCAACGGTGTCAAATATTTCGAACGGAGTCACCTAGTGCAG,15600 fluorescence intensity (a.u.)
16,TTGACTTTGTTTAAAGTCAAACTGCTTCAAGTTTGACTAACGGAGTCACCTAGTGCAG,9550 fluorescence intensity (a.u.)
17,GGAGCGATGACGTTCTATACCTTCGGCCTTCGTTTGACCGCGGAGTCACCTAGTGCAG,10600 fluorescence intensity (a.u.)
18,TAGACTTTTTCTCACATGTTTGACCATTCGTCTTATTCAACGGAGTCACCTAGTGCAG,11700 fluorescence intensity (a.u.)
19,GTCTCAAAAACTCATTCTCCACACGTAATGGATACTTTTGCGGAGTCACCTAGTGCAG,8800 fluorescence intensity (a.u.)
20,TGGGAGTGTTGTTATTCTCGTGCGCGTTGTGGTTAGTGGGCGGAGTCACCTAGTGCAG,9630 fluorescence intensity (a.u.)
21,AAAAGCCGGTCTCCTTCATCTTCCCGTCCGTAAACCCTAACGGAGTCACCTAGTGCAG,10600 fluorescence intensity (a.u.)

row,Sequence,binding signal
1,TATATCTATATGCCATATCATCTGTCTATCCTTTGTAAAGCGGAGTCACCTAGTGCAG,8740 fluorescence intensity (a.u.)
2,GGCTGCCTCCTCTCCTCATCCCTGCACCTACACTCCAATACGGAGTCACCTAGTGCAG,8530 fluorescence intensity (a.u.)
3,CCACTTGTACATATACAACTTGTTTTGTGGGGAGGGGTGTCGGAGTCACCTAGTGCAG,12700 fluorescence intensity (a.u.)
4,TTGGGTTGGGTTGGTGAGGTGGGGAGATGGTTTGGTGAGGCGGAGTCACCTAGTGCAG,17300 fluorescence intensity (a.u.)
5,CTACGTGAGCTCGTTGCTGTGTCTCCTCTCTCTGCATCGCCGGAGTCACCTAGTGCAG,9690 fluorescence intensity (a.u.)
6,GCTTCGGCCCAACAACATTCCACTCGGCCCAACAACCACCCGGAGTCACCTAGTGCAG,9750 fluorescence intensity (a.u.)
7,TTTTGTGGTATTTTAAACATGGTTTATATTTCTTATATTTCGGAGTCACCTAGTGCAG,9830 fluorescence intensity (a.u.)
8,TACTGGTTCTACTTGATCTTATTTATCTTTTTATTCTATTCGGAGTCACCTAGTGCAG,10100 fluorescence intensity (a.u.)
9,ACCGTGTCGAGCTATGTCTCCTCATCCTCGCTATGTTTCACGGAGTCACCTAGTGCAG,14800 fluorescence intensity (a.u.)
10,TTCAAAATATTTGACACCGTTGACTTTTTAGTACGTGTTTCGGAGTCACCTAGTGCAG,18200 fluorescence intensity (a.u.)
11,CTATCTTTTTCTCCATCTTTCTCTGTCCGTCCATTCACCCCGGAGTCACCTAGTGCAG,8690 fluorescence intensity (a.u.)
12,ATGTTGGGCCAGGCTCGAGCTCCTCCTCCTCCGCGTCGTCCGGAGTCACCTAGTGCAG,8140 fluorescence intensity (a.u.)
13,AATAGATGACGCCGTTGATTTTTTCTCACATGTTTGACCACGGAGTCACCTAGTGCAG,11700 fluorescence intensity (a.u.)
14,GTTTTGAAAGGTATTGTTGGGTAGTAATAGGCTTCATCTTCGGAGTCACCTAGTGCAG,10200 fluorescence intensity (a.u.)
15,AAACAATCCGACGGCCCGTATTCCGTGGTCCACGGCCACGCGGAGTCACCTAGTGCAG,9020 fluorescence intensity (a.u.)
16,CATCGAGTAGCCGCCGCCGCCACCTGGTGCTCGTGACGCCCGGAGTCACCTAGTGCAG,8670 fluorescence intensity (a.u.)
17,CTCACTTGACCGTGAACAGCACTCACTTGATTTGTACTTTCGGAGTCACCTAGTGCAG,10000 fluorescence intensity (a.u.)
18,CCGCCGCCCACCTCATGCCTTGCGCGGTGCCCGTGAGAGACGGAGTCACCTAGTGCAG,8250 fluorescence intensity (a.u.)
19,CAATTATTACAGGCGGCCAGCGCCTCATGGCTTTTACCTTCGGAGTCACCTAGTGCAG,8660 fluorescence intensity (a.u.)
20,ACATGCAACAGTGTGTCGTGCTTGTATTTCTGTTATCTGACGGAGTCACCTAGTGCAG,8660 fluorescence intensity (a.u.)
21,CATGTCGTCGTCGTGGTGGTGGTGGTGGTGGTGGGGCGGGCGGAGTCACCTAGTGCAG,43400 fluorescence intensity (a.u.)

row,Sequence,binding signal
1,GATGGCGTACCAAAGTACTGGTAAAAACATCTTCAGTTTTCGGAGTCACCTAGTGCAG,22300 fluorescence intensity (a.u.)
2,GGTTGTCGTCGTCGTCGTGGCCTACGCCTTCGCTGCTGCTCGGAGTCACCTAGTGCAG,10600 fluorescence intensity (a.u.)
3,GCATGAGTAGGGGATGGCATTAAAACAGGTTGGTCAGGTGCGGAGTCACCTAGTGCAG,8920 fluorescence intensity (a.u.)
4,CCAATTTTTTTTTCTCCTTTTGCTTTTTTTCATCAAGAACCGGAGTCACCTAGTGCAG,8740 fluorescence intensity (a.u.)
5,ATACACACTTCAGTCACTCGGTAGGCCACTCCGTACGGCACGGAGTCACCTAGTGCAG,8510 fluorescence intensity (a.u.)
6,GTGTTGGTGGCTCTGGCTGCGTCGACGTGCGCAGGGCGTTCGGAGTCACCTAGTGCAG,8050 fluorescence intensity (a.u.)
7,CGCTTTTGCACAGTATTTTTATTTGCAGAGTTATGTTTGTCGGAGTCACCTAGTGCAG,8090 fluorescence intensity (a.u.)
8,TCCCAGCAAATGCAACGCTCGTACTCCTCGCATCAACAGCCGGAGTCACCTAGTGCAG,8210 fluorescence intensity (a.u.)
9,ATTACCCTAATCATCATTCATTCATGTATAGCTCATCCTACGGAGTCACCTAGTGCAG,8810 fluorescence intensity (a.u.)
10,AATTGGGAAAATTGGAACCGTGCCACTCCATCATGTTTTCCGGAGTCACCTAGTGCAG,8210 fluorescence intensity (a.u.)
11,TATATCTCGTGGTTTGTGGGTTCTTTTCACTTGTTCAGTGCGGAGTCACCTAGTGCAG,14000 fluorescence intensity (a.u.)
12,TGAATGCACCATGTCTTTTGCTCCGTCCGTCATAAAAAAACGGAGTCACCTAGTGCAG,8950 fluorescence intensity (a.u.)
13,CCTCCGCTCCTAAATATTTGACACCGCTGACTTTTTAAAACGGAGTCACCTAGTGCAG,11100 fluorescence intensity (a.u.)
14,TATCTAATAATTGGATGGTTACAACCAAATACTTCTACATCGGAGTCACCTAGTGCAG,9870 fluorescence intensity (a.u.)
15,ATCCGATTTTTTTTCGCAATCTCCGAAATTTCACTTCTATCGGAGTCACCTAGTGCAG,11200 fluorescence intensity (a.u.)
16,CTTTGGTCAAAGTCAAATTGTTTTAAGTTTGACCAAGTTTCGGAGTCACCTAGTGCAG,19600 fluorescence intensity (a.u.)
17,TTGACTTTTTATTAACGTTTGACCATTTGTTTTATTTAAACGGAGTCACCTAGTGCAG,12000 fluorescence intensity (a.u.)
18,CATATCTAACTTTTGACCATCCGTTTTATTTAAAAAAATACGGAGTCACCTAGTGCAG,8310 fluorescence intensity (a.u.)
19,GTATTTTAAGCATATTTTTTCGTTTTTTATATTTGTAAAACGGAGTCACCTAGTGCAG,11000 fluorescence intensity (a.u.)
20,GAAAAGCCACTAATCTCCAACCTCGTCTACACTTCTCCAACGGAGTCACCTAGTGCAG,8970 fluorescence intensity (a.u.)
21,ATCACGTCGCCTCGTTTCTTGCCTCGCCGCTCGTTGCTCGCGGAGTCACCTAGTGCAG,12200 fluorescence intensity (a.u.)

row,Sequence,binding signal
1,CGCCGCCGCATCTCCTCCTTCCTCTCTTGGCAACTGTCGGCGGAGTCACCTAGTGCAG,8300 fluorescence intensity (a.u.)
2,TCACCTGATCAAGTACGCGTTTTTGGCCCTCAAAAGTATTCGGAGTCACCTAGTGCAG,8120 fluorescence intensity (a.u.)
3,TACTACTCTCGTGTGGCAAAATTTTGTCTTAGTTCTTGAACGGAGTCACCTAGTGCAG,8100 fluorescence intensity (a.u.)
4,TCCTCTTTTTGCTGGCTTTCTGTTGACTGTTATTTTATTTCGGAGTCACCTAGTGCAG,17100 fluorescence intensity (a.u.)
5,TTTTCTTTCTTTTTCTTTTTTTTTATCGTTTTGTTCTTCTCGGAGTCACCTAGTGCAG,10500 fluorescence intensity (a.u.)
6,TTGCGTTTTGGGTGGTGAATTTTGATTTTGATTCTTTTTTCGGAGTCACCTAGTGCAG,12700 fluorescence intensity (a.u.)
7,GCGGAGGAGGGCGGGAGGAAGCGGGTGGCGGCGGCGGAGTCGGAGTCACCTAGTGCAG,10900 fluorescence intensity (a.u.)
8,TCCTGTGGTACCCCTGTCGCCGAATCTACGCATCTGCCAACGGAGTCACCTAGTGCAG,8140 fluorescence intensity (a.u.)
9,CGGCGGCGGAGGAGGAGGAGGAGGAGGGCGCGGGGCGGCGCGGAGTCACCTAGTGCAG,21700 fluorescence intensity (a.u.)
10,CGCCACCGTCCTGCTCACCGGCGTTCCGCCGGAACGACTTCGGAGTCACCTAGTGCAG,9640 fluorescence intensity (a.u.)
11,CTCTCTGTGTCTCCGCCGCCGCCGCCTCCGCCGCTCGCCGCGGAGTCACCTAGTGCAG,8060 fluorescence intensity (a.u.)
12,ACATGGGCTGGGCTGGGCTGGGCTCTTCTTCCTTTTTGTTCGGAGTCACCTAGTGCAG,21900 fluorescence intensity (a.u.)
13,AAGGTGGTGGGGCAGGTGGAGCGGGTGGTCGGGGCGACGCCGGAGTCACCTAGTGCAG,11300 fluorescence intensity (a.u.)
14,TGTTCTTGTTTGTGTTTTCTTCTTCGTCTCCGGCGACGGCCGGAGTCACCTAGTGCAG,10000 fluorescence intensity (a.u.)
15,GCTGTTTGACTTTTTCTTAATTAAGCTTCTTTATGTTTGACGGAGTCACCTAGTGCAG,19700 fluorescence intensity (a.u.)
16,AGGTCGACGTGTATATGTTCGTCTTTCATATCTCTGCTCTCGGAGTCACCTAGTGCAG,9640 fluorescence intensity (a.u.)
17,GGGAGGGAGCCAGAGCGGCGGGCGTGGGGTTGGAGGAGGGCGGAGTCACCTAGTGCAG,9900 fluorescence intensity (a.u.)
18,GCGGGGTTCGTGGTGTGTGCGTGTGCGTCTCTCTCTGTCTCGGAGTCACCTAGTGCAG,21100 fluorescence intensity (a.u.)
19,TTCGCCGTGTTACTGTAGCTCAAATCTCTAGCTTCCCCAACGGAGTCACCTAGTGCAG,9240 fluorescence intensity (a.u.)
20,GTGTCTTGTGCGTTTGCTCTCTCGCGAACCATTCCACAGACGGAGTCACCTAGTGCAG,8380 fluorescence intensity (a.u.)
21,GAGTGGTGGAGGGTTGTGATTGGATGAGTAGTGGAGGTAGCGGAGTCACCTAGTGCAG,8760 fluorescence intensity (a.u.)
